PubChem BioAssay (Tox21)
Inconclusive results are not listed. Active and inactive are the calls of the source. Unless noted, calls come from the whole dose curve; as a rule, active = well fitted curve in the direction sought with a large enough effect in the repeat runs; inconclusive = weak or mixed curves; inactive = no such curve, though single readings can be large; an effect the other way counts as inactive or inconclusive.

Experiments:
[1] = A CellTox Green Cytotoxicity Assay to monitor cytotoxicity in HepG2 cells - 8 hour (AID 1224890); note: nearly all actives have a fitted effect of over 45% in size
Procedure, shortened: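 Fluorescent DNA-binding dye, 600 HepG2 cells/well, 5 h preincubation then compound in DMSO; same plates read at 0–40 h, 37 C.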

[2] = qHTS assay to identify small molecule antagonists of the estrogen receptor alpha (ER-alpha) signaling pathway using the BG1 cell line in the presence of 0.1 nM 17-beta-estradiol - cell viability counter screen (AID 1259241); note: nearly all actives have a fitted effect of over 40% in size
Procedure, shortened: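 Viability in VM7Luc4E2 cells after 22 hr compound exposure under 0.1 nM 17beta-estradiol stimulation, by CellTiter-Fluor.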

[3] = qHTS assay to identify small molecule antagonists of the androgen receptor (AR) signaling pathway using the MDA cell line in the presence of 0.5 nM R1881 - cell viability counter screen (AID 1259242); note: nearly all actives have a fitted effect of over 45% in size
Procedure, shortened: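 Human breast carcinoma MDA-kb2 cells, cultured without CO2, receive compounds alongside 0.5 nM (final) R1881 agonist. After 16 hr at 37C, viability is taken as live-cell protease signal.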

[4] = molecular target: Androgen receptor (Homo sapiens) (UniProt P10275); experiment: qHTS assay to identify small molecule antagonists of the androgen receptor (AR) signaling pathway using the MDA cell line in the presence of 0.5 nM R1881 (AID 1259243); note: nearly all actives have a fitted effect of over 50% in size
Procedure, shortened: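 Cells: MDA-kb2 (MMTV-luc). Stimulus: 0.5 nM R1881. Time: 16 hr, 37C, no CO2. Detection: ONE-Glo luminescence after 30 min at RT.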

[5] = qHTS assay to identify small molecule phospholipidosis (PLD) inducers (AID 1259344; active = well fitted curve in the direction sought with a large enough effect; an effect the other way counts as inactive or inconclusive)
Procedure, shortened: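 Accumulated phospholipid, stained red by LipidTOX during 24 h compound treatment of HepG2 cells at 37 C, is quantified from images as pit number and intensity, normalised per cell using Hoechst-stained nuclei.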

[6] = qHTS assay to identify small molecule HDAC inhibitors (AID 1259364); note: potency is the fitted concentration of half-maximal effect;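 note: wild-type HCT-116 cells with endogenous class I/II HDAC activity; nearly all actives have a fitted effect of over 45% in size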
Procedure, shortened: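 After a 2 hr compound incubation (37C, 5% CO2), HCT-116 cells seeded at 1,500/well the day before received HDAC-Glo reagent; signal read as luminescence after 30 min at room temperature.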

[7] = qHTS assay to identify small molecule HDAC inhibitors - cell viability counter screen (AID 1259365); note: series mostly up to about 92 µM; nearly all actives have a fitted effect of over 50% in size
Procedure, shortened: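 Cytotoxicity was gauged in wild-type HCT-116 cells after a brief 2hr treatment with DMSO-dissolved compounds at 37C and 5% CO2, using CellTiter-Glo luminescence developed for 30min at room temperature.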

[8] = qHTS assay to identify small molecule agonists of the sonic hedgehog signaling (Shh) pathway - cell viability counter screen (AID 1259366); note: nearly all actives have a fitted effect of over 50% in size
Procedure, shortened: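 Stable Gli1-Luc NIH/3T3 clone, 2,000 cells/well. Compound exposure 24hr at 37C. Read-out: CellTiter-Fluor fluorescence.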

[9] = qHTS assay to identify small molecule antagonists of the sonic hedgehog signaling (Shh) pathway - cell viability counter screen (AID 1259367); note: nearly all actives have a fitted effect of over 55% in size
Procedure, shortened: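 CellTiter-Fluor signal in conditioned medium-stimulated 3T3 Gli1-Luc cells, 23 hr compound exposure, 37C.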

[10] = qHTS assay to identify small molecule agonists of the sonic hedgehog signaling (Shh) pathway (AID 1259368; calls by dose curve;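 note: NIH/3T3-derived 3T3Gli1-Luc cells carrying a stable Gli1-driven firefly luciferase reporter; series mostly up to about 92 µM; nearly all actives have a fitted effect of over 15% in size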)
Procedure, shortened: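 Stable NIH/3T3 Gli1-Luc reporter clone; 24 hr cpd exposure after a 4 hr settling period; luminescence endpoint.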

[11] = qHTS assay to identify small molecule antagonists of the sonic hedgehog signaling (Shh) pathway (AID 1259369; calls by dose curve; note: nearly all actives have a fitted effect of over 45% in size; note: potency is the fitted concentration of half-maximal effect)
Procedure, shortened: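 Gli1 transcriptional reporter (firefly Luc) in NIH/3T3 background, conditioned-medium activated. 24hr exposure, luminescence endpoint.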

[12] = molecular target: Estrogen receptor beta (Homo sapiens) (UniProt Q92731); experiment: qHTS assay to identify small molecule antagonists of the estrogen receptor beta (ER-beta) signaling pathway (AID 1259378; active = well fitted inhibition curve with a large enough effect in the signal ratio in the repeat runs, not every such curve was filed as active; the % refers to the signal ratio)
Procedure, shortened: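 Antagonist mode: compounds added to beta-lactamase reporter HEK293T ER-beta-UAS cells stimulated with E2 (1nM final), 16 hr at 37C. LiveBLAzer B/G FRET substrate, 2 hours room temperature, fluorescence read-out.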

[13] = qHTS assay to identify small molecule agonists of the androgen receptor (AR) signaling pathway in the presence of an antagonist - cell viability counter screen (AID 1259379);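 note: MDA-kb2 human breast cancer cells carrying an MMTV luciferase reporter; series mostly up to about 92 µM; nearly all actives have a fitted effect of over 25% in size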
Procedure, shortened: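 Counter screen for cell viability run in parallel with the AR agonist-mode luciferase assay. MDA-kb2 cells were co-treated with nilutamide (3.0uM final) and compounds, then incubated 16 hr at 37C, and CellTiter-Fluor fluorescence was measured.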

[14] = qHTS assay to identify small molecule agonists of the estrogen receptor beta (ER-beta) signaling pathway - cell viability counter screen (AID 1259380); note: nearly all actives have a fitted effect of over 30% in size; note: potency is the fitted concentration of half-maximal effect
Procedure, shortened: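 In this qHTS counter screen, HEK293T cells carrying an ER-beta/UAS beta-lactamase reporter, grown in 2% charcoal-stripped FBS, received compound for 16 hr; ATP-based CellTiter-Glo luminescence was then read after 30 min at room temperature.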

[15] = molecular target: Androgen receptor (Homo sapiens) (UniProt P10275); experiment: qHTS assay to identify small molecule agonists of the androgen receptor (AR) signaling pathway in the presence of an antagonist (AID 1259381; calls by dose curve; note: nearly all actives have a fitted effect of over 15% in size)
Procedure, shortened: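 AR antagonist background: nilutamide 3.0uM final. Cell line: MDA-kb2, MMTV-driven luciferase, responsive to both AR and GR. Exposure 16hr, 37C, no CO2; ONE-Glo luminescence.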

[16] = qHTS assay to identify small molecule antagonists of the estrogen receptor beta (ER-beta) signaling pathway - cell viability counter screen (AID 1259382);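 note: HEK293T cells carrying ER-beta-UAS-bla reporter stimulated with estradiol; series mostly up to about 92 µM; nearly all actives have a fitted effect of over 55% in size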
Procedure, shortened: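 HEK293T ER-beta-UAS-bla, 2% charcoal-stripped FBS; compounds + 1nM E2 16 hr 37C; CellTiter-Glo luminescence, 30 min RT.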

[17] = molecular target: Estrogen receptor (Homo sapiens) (UniProt P03372); experiment: qHTS assay to identify small molecule antagonists of the estrogen receptor alpha (ER-alpha) signaling pathway using the BG1 cell line in the presence of 0.1 nM 17-beta-estradiol (AID 1259244); note: nearly all actives have a fitted effect of over 50% in size
Procedure, shortened: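 Seeding of stripped-serum-adapted VM7Luc4E2 cells, 24 h attachment, compound transfer, then 0.1 nM final 17beta-estradiol; after 22 h incubation, ONE-Glo reagent and luminescence reading.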

[18] = molecular target: Estrogen receptor beta (Homo sapiens) (UniProt Q92731); experiment: qHTS assay to identify small molecule agonists of the estrogen receptor beta (ER-beta) signaling pathway (AID 1259377; active = well fitted activation curve with a large enough effect in the signal ratio in the repeat runs, not every such curve was filed as active; the % refers to the signal ratio)
Procedure, shortened: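 Measured by fluorescence intensity from a B/G FRET beta-lactamase substrate (2 h, room temperature) in ER-beta-UAS-bla HEK293T cells treated with DMSO-dissolved compounds for 16 hr at 37C and 5% CO2.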

[19] = molecular target: Estrogen receptor (Homo sapiens) (UniProt P03372); experiment: qHTS assay to identify small molecule agonists of the estrogen receptor alpha (ER-alpha) signaling pathway in the presence of an antagonist (AID 1259383; calls by dose curve; note: top concentration of the series differs between compounds; nearly all actives have a fitted effect of over 15% in size)
Procedure, shortened: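 ER-alpha agonism measured under antagonist challenge: 10.0nM ICI-182,780 (final) plus compound, 15 concentrations, 22hr, VM7Luc4E2 ERE-luciferase cells. Read by luminescence.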

[20] = qHTS assay to identify small molecule agonists or antagonists of the thyroid stimulating hormone receptor (TSHR) signaling pathway - wild type cell line counter screen (AID 1259384; calls by dose curve)
Procedure, shortened: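 Counter screen in untransfected Hek293: compounds (15-point titration, triplicate) plus phosphodiesterase inhibitor Ro20-1724 added after 18 h plating; 30 min RT. Intracellular cAMP via competitive d2/cryptate immunoassay, 1 h incubation.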
% is set by controls: 0 for no effect and ±100 for the full control effect.

Estrogen receptor (Homo sapiens), sequence (P03372 whole entry, looked up): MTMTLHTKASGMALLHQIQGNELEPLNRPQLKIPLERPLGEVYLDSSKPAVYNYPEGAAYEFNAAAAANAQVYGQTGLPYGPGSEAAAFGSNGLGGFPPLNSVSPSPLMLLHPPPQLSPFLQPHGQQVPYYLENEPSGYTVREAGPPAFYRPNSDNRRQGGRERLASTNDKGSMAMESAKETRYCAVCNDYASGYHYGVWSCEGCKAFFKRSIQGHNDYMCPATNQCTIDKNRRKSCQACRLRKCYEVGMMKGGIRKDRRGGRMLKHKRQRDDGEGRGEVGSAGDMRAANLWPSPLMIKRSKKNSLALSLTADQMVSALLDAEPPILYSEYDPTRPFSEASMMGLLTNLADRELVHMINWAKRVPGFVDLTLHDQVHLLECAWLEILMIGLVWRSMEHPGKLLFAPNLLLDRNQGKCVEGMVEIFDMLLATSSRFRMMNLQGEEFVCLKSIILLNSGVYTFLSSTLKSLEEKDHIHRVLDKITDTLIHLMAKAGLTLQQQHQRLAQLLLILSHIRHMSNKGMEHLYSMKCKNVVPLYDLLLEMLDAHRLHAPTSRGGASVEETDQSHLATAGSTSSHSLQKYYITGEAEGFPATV
Estrogen receptor beta (Homo sapiens), sequence (Q92731 whole entry, looked up): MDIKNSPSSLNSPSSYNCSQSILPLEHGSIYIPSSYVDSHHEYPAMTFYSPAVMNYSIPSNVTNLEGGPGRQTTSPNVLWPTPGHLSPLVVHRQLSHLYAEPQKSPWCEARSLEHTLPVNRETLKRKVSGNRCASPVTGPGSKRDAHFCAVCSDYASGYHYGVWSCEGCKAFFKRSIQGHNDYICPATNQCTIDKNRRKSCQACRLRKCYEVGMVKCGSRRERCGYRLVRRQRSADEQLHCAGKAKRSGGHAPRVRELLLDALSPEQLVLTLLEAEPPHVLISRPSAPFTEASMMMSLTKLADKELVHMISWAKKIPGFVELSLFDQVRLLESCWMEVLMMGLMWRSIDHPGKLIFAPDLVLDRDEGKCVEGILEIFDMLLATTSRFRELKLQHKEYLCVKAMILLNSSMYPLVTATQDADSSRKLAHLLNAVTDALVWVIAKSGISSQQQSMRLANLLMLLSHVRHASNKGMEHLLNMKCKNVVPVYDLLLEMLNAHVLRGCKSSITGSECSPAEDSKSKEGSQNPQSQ
Androgen receptor (Homo sapiens), sequence (P10275 whole entry, looked up): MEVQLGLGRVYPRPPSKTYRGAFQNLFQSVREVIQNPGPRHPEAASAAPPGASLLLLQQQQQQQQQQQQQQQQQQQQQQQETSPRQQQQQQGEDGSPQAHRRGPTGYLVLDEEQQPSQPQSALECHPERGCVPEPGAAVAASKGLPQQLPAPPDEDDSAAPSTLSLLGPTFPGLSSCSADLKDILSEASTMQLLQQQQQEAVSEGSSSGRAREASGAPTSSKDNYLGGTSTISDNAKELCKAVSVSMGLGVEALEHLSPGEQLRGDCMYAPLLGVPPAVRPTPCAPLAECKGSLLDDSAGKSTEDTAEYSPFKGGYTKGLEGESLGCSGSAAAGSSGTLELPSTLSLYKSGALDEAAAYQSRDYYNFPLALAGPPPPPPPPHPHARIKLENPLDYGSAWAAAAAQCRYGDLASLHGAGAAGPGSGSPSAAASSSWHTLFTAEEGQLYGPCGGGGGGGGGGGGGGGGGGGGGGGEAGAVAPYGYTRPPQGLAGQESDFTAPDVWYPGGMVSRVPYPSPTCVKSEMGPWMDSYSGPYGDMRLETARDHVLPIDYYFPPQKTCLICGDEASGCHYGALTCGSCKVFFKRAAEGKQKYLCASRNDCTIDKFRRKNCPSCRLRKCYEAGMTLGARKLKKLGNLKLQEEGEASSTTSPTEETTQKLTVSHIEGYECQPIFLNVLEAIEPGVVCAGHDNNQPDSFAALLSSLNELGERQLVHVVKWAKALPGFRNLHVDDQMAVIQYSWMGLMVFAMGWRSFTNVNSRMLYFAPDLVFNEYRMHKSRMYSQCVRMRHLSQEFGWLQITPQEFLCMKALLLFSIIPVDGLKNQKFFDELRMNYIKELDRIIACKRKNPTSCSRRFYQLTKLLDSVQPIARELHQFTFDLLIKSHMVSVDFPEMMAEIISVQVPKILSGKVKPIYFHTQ

NC1CCN(c2cccc(Cl)n2)CC1
active: Potency [11] 1330 nM
inactive: Potency [1] | outcome [2] | outcome [3] | Potency [4] | Potency [5] | Potency [6] | outcome [7] | Potency [8] | outcome [9] | Potency [10] | Potency [12] | Potency [13] | Potency [14] | Potency [15] | Potency [16]

CN1[C@@H]2CC[C@H]1CC(NC(=O)n1c(=O)[nH]c3ccccc31)C2 (stereo partly specified)
inactive: Potency [1] | outcome [2] | outcome [3] | Potency [4] | outcome [17] | Potency [5] | Potency [6] | outcome [7] | Potency [8] | outcome [9] | Potency [10] | Potency [11] | outcome [18] | Potency [14] | Potency [15] | Potency [16] | Potency [19]

O=C(O)c1ccc[n+]([O-])c1
inactive: Potency [1] | outcome [2] | outcome [3] | Potency [4] | outcome [17] | Potency [5] | Potency [6] | outcome [7] | Potency [8] | outcome [9] | Potency [10] | Potency [11] | outcome [18] | Potency [13] | Potency [14] | Potency [15] | Potency [16] | Potency [19] | outcome [20]

CCCCCCCCN(C)CCCCCCCC
inactive: Potency [1] | outcome [2] | outcome [3] | Potency [4] | outcome [17] | Potency [6] | outcome [7] | Potency [8] | outcome [9] | Potency [10] | Potency [11] | Potency [13] | Potency [14] | Potency [15] | Potency [16] | Potency [19] | outcome [20]

Cc1nc(-c2ccc(OCC(C)C)c(C#N)c2)sc1C(=O)O
active: Potency [6] 335 nM
inactive: Potency [1] | outcome [2] | outcome [3] | Potency [4] | outcome [17] | Potency [5] | outcome [7] | Potency [8] | outcome [9] | Potency [11] | Potency [13] | Potency [15] | Potency [16] | Potency [19] | outcome [20]

O=S(=O)(O)c1ccccc1O
inactive: Potency [1] | outcome [2] | outcome [3] | Potency [4] | outcome [17] | Potency [6] | outcome [7] | Potency [8] | outcome [9] | Potency [10] | Potency [11] | outcome [18] | Potency [12] | Potency [13] | Potency [14] | Potency [15] | Potency [16] | Potency [19] | outcome [20]

CCN1CCCC1CNC(=O)c1cc(S(N)(=O)=O)ccc1OC (stereo unspecified)
inactive: Potency [1] | outcome [2] | outcome [3] | Potency [4] | Potency [6] | outcome [7] | Potency [8] | outcome [9] | Potency [10] | Potency [13] | Potency [15] | outcome [20]

NS(=O)(=O)c1cc2c(cc1C(F)(F)F)NC(Cc1ccccc1)NS2(=O)=O (stereo unspecified)
inactive: Potency [1] | outcome [2] | outcome [3] | Potency [4] | Potency [5] | Potency [6] | outcome [7] | Potency [8] | outcome [9] | Potency [10] | Potency [11] | outcome [18] | Potency [12] | Potency [13] | Potency [14] | Potency [15] | Potency [16] | outcome [20]

O=c1[nH]c2ccccc2c(=O)n1CCCl
inactive: Potency [1] | outcome [2] | outcome [3] | Potency [4] | Potency [6] | outcome [7] | Potency [8] | outcome [9] | Potency [10] | outcome [18] | Potency [13] | Potency [14] | Potency [15] | Potency [16] | outcome [20]

CC(C)CCCCCCN
inactive: Potency [1] | outcome [2] | outcome [3] | Potency [4] | outcome [17] | Potency [6] | outcome [7] | Potency [8] | outcome [9] | Potency [10] | Potency [11] | outcome [18] | Potency [12] | Potency [13] | Potency [14] | Potency [15] | Potency [16] | Potency [19] | outcome [20]

CC(C)c1ccc2oc3nc(N)c(C(=O)O)cc3c(=O)c2c1
active: Potency [6] 266 nM | Potency [14] 23700 nM
inactive: Potency [1] | outcome [2] | outcome [3] | Potency [4] | outcome [17] | Potency [5] | outcome [7] | Potency [8] | outcome [9] | Potency [10] | Potency [11] | Potency [13] | Potency [19]

O=C(O)/C=C/c1ccc(/C=C/C(=O)O)cc1
active: Potency [6] 1340 nM
inactive: Potency [1] | outcome [2] | outcome [3] | Potency [4] | Potency [8] | outcome [9] | Potency [10] | Potency [11] | outcome [18] | Potency [13] | Potency [14] | Potency [16]

CCCC(C)CO (stereo unspecified)
inactive: Potency [1] | outcome [2] | outcome [3] | Potency [4] | Potency [6] | Potency [8] | outcome [9] | Potency [10] | Potency [11] | outcome [18] | Potency [13] | Potency [14] | Potency [15] | Potency [16] | outcome [20]

CCCOCC(C)OCC(C)O (stereo unspecified)
inactive: Potency [1] | outcome [2] | outcome [3] | Potency [4] | Potency [6] | outcome [7] | Potency [8] | outcome [9] | Potency [10] | Potency [11] | outcome [18] | Potency [12] | Potency [13] | Potency [14] | Potency [15] | Potency [16] | outcome [20]

CCCOc1ccccc1-c1nc2n[nH]nc2c(=O)[nH]1
inactive: Potency [1] | outcome [2] | outcome [3] | outcome [17] | Potency [5] | Potency [6] | outcome [7] | Potency [8] | outcome [9] | Potency [10] | outcome [18] | Potency [13] | Potency [14] | Potency [16] | Potency [19] | outcome [20]

CCc1cc(S(=O)(=O)O)c2cc(C(C)C)cccc1-2
inactive: Potency [1] | outcome [2] | outcome [3] | outcome [17] | PLD induction [5] -3.58% [at 7.66 µM] | Potency [6] | Potency [8] | outcome [9] | Potency [10] | Potency [11] | outcome [18] | Potency [12] | Potency [13] | Potency [14] | Potency [16] | Potency [19] | outcome [20]
